Values joined by “and” are separate entries in the source; they are usually repeats but may differ in a detail not shown here. Equal values may be shown once. Out of some 5,500 compounds screened, about 2,000 (36%) were called active. Another 18% or so got no clear call; they are omitted. This is one part of the list. Values without a mark were called inactive. Cut-off read from the data, not from the text of the source: active = normalized growth mostly below about 0.91 (no sharp cut-off); inconclusive = no clear call, values can overlap the other calls; inactive = mostly above about 0.92.
Assay: chemical genetic growth profiling, strain panel (AID 1159580);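 note: tested at 20 µM; growth read once vehicle control cultures reached saturation at 30 °C; 1 = growth at the plate median or of vehicle wells; lower values mean less growth of the strain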
Conditions: S. cerevisiae deletion strains, growth OD

With `O=c1[nH]c2ccccc2n1C1CCN(CCCC(c2ccc(F)cc2)c2ccc(F)cc2)CC1` the normalized growth (locus YAL013W, strain DEP1, active compounds read low) was 1.01 and 0.995, the normalized growth (locus YAL021C, strain ccr4, active compounds read low) was 0.839 (active) and the normalized growth (locus YAL026C, strain drs2, active compounds read low) was 0.948. It also gave a normalized growth (locus YAL030W, strain snc1, active compounds read low) of 0.963, a normalized growth (locus YAL040C, strain CLN3, active compounds read low) of 1.03 and a normalized growth (locus YBL061C, strain skt5, active compounds read low) of 0.967. For the same molecule, the normalized growth (locus YBR009C, strain hhf1, active compounds read low) was 0.875 (active), the normalized growth (locus YBR021W, strain FUR4, active compounds read low) was 0.969 and the normalized growth (locus YBR023C, strain chs3, active compounds read low) was 0.918. It also gave a normalized growth (locus YBR171W, strain sec66, active compounds read low) of 1.03, a normalized growth (locus YBR229C, strain ROT2, active compounds read low) of 0.948 and a normalized growth (locus YBR231C, strain swc5, active compounds read low) of 0.92. For the same molecule, the normalized growth (locus YBR279W, strain paf1, active compounds read low) was 0.953, the normalized growth (locus YCL011C, strain gbp2, active compounds read low) was 0.93 and the normalized growth (locus YCL016C, strain dcc1, active compounds read low) was 0.95. The normalized growth (locus YCL029C, strain bik1, active compounds read low) was 0.986, the normalized growth (locus YCL061C, strain MRC1 (second series), active compounds read low) was 1.01 and the normalized growth (locus YCL061C, strain MRC1, active compounds read low) was 0.95. It also gave a normalized growth (locus YCL069W, strain vba3, active compounds read low) of 1, a normalized growth (locus YCR088W, strain abp1, active compounds read low) of 1 and a normalized growth (locus YDL005C, strain med2, active compounds read low) of 1.01. It also gave a normalized growth (locus YDL035C, strain GPR1, active compounds read low) of 0.968, a normalized growth (locus YDL040C, strain nat1, active compounds read low) of 1.01 and a normalized growth (locus YDL074C, strain BRE1, active compounds read low) of 0.904. It also gave a normalized growth (locus YDL101C, strain DUN1, active compounds read low) of 0.978, a normalized growth (locus YDL134C, strain PPH21, active compounds read low) of 0.972 and a normalized growth (locus YDL185W, strain tfp1, active compounds read low) of 0.997. The normalized growth (locus YDL192W, strain arf1, active compounds read low) was 1, the normalized growth (locus YDR001C, strain nth1, active compounds read low) was 1.02 and the normalized growth (locus YDR069C, strain doa4, active compounds read low) was 0.854 (active). For the same molecule, the normalized growth (locus YDR101C, strain arx1, active compounds read low) was 1, the normalized growth (locus YDR137W, strain rgp1, active compounds read low) was 1.26 [resistant] (active) and the normalized growth (locus YDR150W, strain NUM1, active compounds read low) was 0.973. It also gave a normalized growth (locus YDR159W, strain sac3, active compounds read low) of 0.92, a normalized growth (locus YDR162C, strain NBP2, active compounds read low) of 0.975 and a normalized growth (locus YDR195W, strain ref2) of 1.05. For the same molecule, the normalized growth (locus YDR297W, strain sur2, active compounds read low) was 0.959, the normalized growth (locus YDR318W, strain mcm21, active compounds read low) was 0.975 and the normalized growth (locus YDR334W, strain swr1, active compounds read low) was 1.01. The normalized growth (locus YDR335W, strain msn5, active compounds read low) was 0.959, the normalized growth (locus YDR363W, strain ESC2, active compounds read low) was 0.989 and the normalized growth (locus YDR388W, active compounds read low) was 0.838 (active). The normalized growth (locus YDR392W, strain spt3, active compounds read low) was 0.646 (active), the normalized growth (locus YDR502C, strain sam2, active compounds read low) was 0.986 and the normalized growth (locus YEL003W, strain gim4, active compounds read low) was 0.944. It also gave a normalized growth (locus YEL037C, strain rad23, active compounds read low) of 0.936, a normalized growth (locus YEL061C, strain CIN8 (second series), active compounds read low) of 1.01 and a normalized growth (locus YEL061C, strain CIN8, active compounds read low) of 0.989. It also gave a normalized growth (locus YER015W, strain faa2, active compounds read low) of 0.953, a normalized growth (locus YER016W, strain bim1, active compounds read low) of 0.961 and a normalized growth (locus YER110C, active compounds read low) of 0.993. The normalized growth (locus YER111C, strain swi4, active compounds read low) was 1.02, the normalized growth (locus YER155C, strain BEM2 (second series), active compounds read low) was 0.707 (active) and the normalized growth (locus YER155C, strain BEM2, active compounds read low) was 1.02. For the same molecule, the normalized growth (locus YER167W, strain BCK2, active compounds read low) was 0.99, the normalized growth (locus YFR010W, strain ubp6, active compounds read low) was 0.878 (active) and the normalized growth (locus YGL078C, strain dbp3, active compounds read low) was 0.994. It also gave a normalized growth (locus YGL086W, strain mad1, active compounds read low) of 0.986, a normalized growth (locus YGL167C, strain pmr1, active compounds read low) of 1.01 and a normalized growth (locus YGL173C, strain kem1, active compounds read low) of 0.936. It also gave a normalized growth (locus YGL227W, strain vid30, active compounds read low) of 1.03, a normalized growth (locus YGL240W, strain doc1, active compounds read low) of 0.916 and a normalized growth (locus YGL248W, strain PDE1, active compounds read low) of 0.979. The normalized growth (locus YGL253W, strain hxk2, active compounds read low) was 0.938, the normalized growth (locus YGR078C, strain PAC10, active compounds read low) was 0.967 and the normalized growth (locus YGR135W, strain pre9, active compounds read low) was 0.926. For the same molecule, the normalized growth (locus YGR229C, strain SMI1, active compounds read low) was 0.949, the normalized growth (locus YGR252W, strain gcn5, active compounds read low) was 0.782 and the normalized growth (locus YHR013C, strain ard1, active compounds read low) was 1.02. The normalized growth (locus YHR027C, strain rpn1, active compounds read low) was 0.927, the normalized growth (locus YHR030C, strain SLT2, active compounds read low) was 0.995 and 0.973 and the normalized growth (locus YHR079C, strain IRE1 (second series), active compounds read low) was 0.994. For the same molecule, the normalized growth (locus YHR079C, strain IRE1, active compounds read low) was 0.942, the normalized growth (locus YHR094C, strain hxt1, active compounds read low) was 0.995 and the normalized growth (locus YHR129C, strain ARP1, active compounds read low) was 0.987. For the same molecule, the normalized growth (locus YHR142W, strain chs7, active compounds read low) was 0.915, the normalized growth (locus YHR200W, strain rpn10, active compounds read low) was 0.988 and the normalized growth (locus YIL066C, strain RNR3, active compounds read low) was 0.968. The normalized growth (locus YIL073C, strain SPO22, active compounds read low) was 1.72 [resistant] (active), the normalized growth (locus YIL125W, strain kgd1, active compounds read low) was 0.995 and the normalized growth (locus YIR030C, strain dcg1, active compounds read low) was 1. For the same molecule, the normalized growth (locus YJL092W, strain hpr5, active compounds read low) was 0.936, the normalized growth (locus YJL095W, strain BCK1 (second series), active compounds read low) was 0.973 and the normalized growth (locus YJL095W, strain BCK1, active compounds read low) was 1.01 and 0.96. For the same molecule, the normalized growth (locus YJL115W, strain asf1, active compounds read low) was 1.02, the normalized growth (locus YJL129C, strain trk1, active compounds read low) was 0.885 and the normalized growth (locus YJL134W, strain LCB3, active compounds read low) was 0.993. The normalized growth (locus YJL154C, strain vps35, active compounds read low) was 1.01, the normalized growth (locus YJL164C, strain tpk1, active compounds read low) was 0.937 and the normalized growth (locus YJL166W, strain qcr8, active compounds read low) was 0.947. It also gave a normalized growth (locus YJL168C, strain set2, active compounds read low) of 0.997, a normalized growth (locus YJL187C, strain SWE1 (second series), active compounds read low) of 0.97 and a normalized growth (locus YJR043C, strain POL32, active compounds read low) of 0.996. The normalized growth (locus YJR066W, strain TOR1, active compounds read low) was 0.93.

From PubChem BioAssay AID1159580 (chemical genetic matrix, 2015)
